Laboratory results from the supplement of paper PMC12340641.

What follows are compounds tested on HEK293FT dCK*-only (assay: relative growth in counter assay (no AraC = 100%, AraC + DMSO = 0%); higher = more growth rescue independent of IKZF1). Details: compound concentration: 5 uM; AraC concentration: 0.3 uM; overnight pretreatment + 4 days AraC.
Summary of the method: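 Nuclei were counted by imaging after Hoechst 33342 staining on day 5, in HEK293FT cells (300/well, 384-well) expressing only an engineered kinase construct. Compound at 5 μM went in 2 h after seeding, followed after overnight at 37 °C by a nucleoside suicide substrate at 0.3 μM plus medium for 4 days. Per plate, wells lacking suicide substrate defined 100% and those with substrate plus vehicle defined 0%.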

SMILES | relative growth in counter assay [%]
C=C(C)CN1CC[C@]23c4c5ccc(O)c4O[C@H]2c2[nH]c4ccccc4c2C[C@@]3(O)C1C5 | -7.54
O=c1n(Cl)c(=O)n(Cl)c(=O)n1Cl | -2.72
COc1ccc(C[C@H]2NC[C@H](O)[C@H]2OC(C)=O)cc1 [anisomycin] | -34.7
C(=C\c1ccccc1)/CN1CCN(CCOC(c2ccccc2)c2ccccc2)CC1 | -4.14
COc1cc2cc(c1Cl)N(C)C(=O)C[C@H](OC(=O)C(C)C)[C@]1(C)O[C@H]1[C@H](C)[C@@H]1C[C@@](O)(NC(=O)O1)[C@H](OC)/C=C/C=C(\C)C2 [Ansamitocin P-3] | -34.3
O=C(CCCN1CCC2(CC1)C(=O)NCN2c1ccccc1)c1ccc(F)cc1 [spiperone] | -1.41
c1ccc2c(c1)sc1ccccc12 | -4.73
O=[N+]([O-])c1cc(O)c(O)c([N+](=O)[O-])c1 | 2.01
COC[C@H]1OC(=O)c2coc3c2[C@@]1(C)C1=C(C3=O)[C@@H]2CCC(=O)[C@@]2(C)C[C@H]1OC(C)=O [Wortmannin] | 0.96
COc1cc([C@@H]2c3cc4c(cc3[C@H](O)[C@H]3COC(=O)C23)OCO4)cc(OC)c1OC (stereo not given in full) [Podofilox] | -34
Clc1ccccc1C(c1ccccc1)(c1ccccc1)n1cccn1 | 1.96
COc1cc([C@@H]2c3cc4c(cc3[C@H](O)[C@H]3COC(=O)[C@H]23)OCO4)cc(OC)c1OC | -33.7
Oc1cc(Cl)ccc1Oc1ccc(Cl)cc1Cl | -4.14
O=[N+]([O-])/C=C/c1ccc2c(c1)OCO2 | -33.6
O=[N+]([O-])c1ccc(Cl)c([N+](=O)[O-])c1 [2,4-dinitrochlorobenzene] | -34.1
CC[C@@]1(O)C(=O)OCc2c1cc1n(c2=O)Cc2cc3ccccc3nc2-1 [camptothecin] | -34.5
CCC(C)[C@H]1O[C@]2(C=C[C@@H]1C)C[C@@H]1C[C@@H](C/C=C(\C)[C@@H](OC3C[C@H](OC)C(O[C@H]4C[C@H](OC)[C@@H](O)[C@H](C)O4)[C@H](C)O3)[C@@H](C)/C=C/C=C3\CO[C@@H]4[C@H](O)C(C)=C[C@@H](C(=O)O1)[C@]34O)O2 (stereo not given in full) [ABAMECTIN (avermectin B1a shown)] | -8.1
O=c1[nH]c2ccccc2n1CCCN1CCC(n2c(=O)[nH]c3cc(Cl)ccc32)CC1 | -4.05
COC(=O)[C@@]12OC[C@]34[C@H]([C@@H](O)[C@@H]1O)[C@@]1(C)CC(=O)C(O)=C(C)[C@@H]1C[C@H]3OC(=O)[C@H](OC(=O)/C=C(\C)C(C)C)[C@@H]24 [Bruceantin] | -34.9
CC(C)[C@]12O[C@H]1[C@@H]1O[C@]13[C@]1(O[C@H]1C[C@H]1C4=C(CC[C@@]13C)C(=O)OC4)[C@@H]2O [Triptolide] | -34
CCCCCCCCCCC(=O)O[C@H]1CC[C@H]2[C@@H]3CCC4=CC(=O)CC[C@]4(C)[C@H]3CC[C@]12C [Testosterone (undecanoate)] | 4.31
CN(C)C(=S)SSC(=S)N(C)C | -35.1
c1ccc2c(c1)Nc1ccccc1S2 | -0.21
Cc1cc(C(C#N)c2ccc(Cl)cc2)c(Cl)cc1NC(=O)c1cc(I)cc(I)c1O (stereo not given) | -3.81
O=C1/C(=C/c2ccccc2)C[C@@]2(O)C3Cc4ccc(O)c5c4[C@@]2(CCN3CC2CC2)[C@H]1O5 | -34.5
Cc1cc(O)c2c(=O)c3c(O)cc(O)c4c5c(O)cc(O)c6c(=O)c7c(O)cc(C)c8c1c2c(c34)c(c78)c65 [Hypericin] | -9.3
C[C@H]1O[C@@H](O[C@H]2[C@@H](O)C[C@H](O[C@H]3[C@@H](O)C[C@H](O[C@H]4CC[C@@]5(C)[C@H](CC[C@@H]6[C@@H]5C[C@@H](O)[C@]5(C)C(c7coc(O)c7)CC[C@]65O)C4)O[C@@H]3C)O[C@@H]2C)C[C@H](O)[C@@H]1O (stereo not given in full) [Digoxin] | -34.1
CCOc1ccccc1-n1c(C(C)N2CCN(C(=O)COc3ccc(Cl)cc3)CC2)nc2ccccc2c1=O (stereo not given) [Erastin] | -4.63
C[C@]12CC[C@H](O)C[C@H]1CC[C@@H]1[C@@H]2C[C@@H](O)[C@]2(C)[C@@H](C3=CC(=O)OC3)CC[C@]12O [Digoxigenin] | -33.8
OC1=[C@]([C@]2=C(O)C(C(C=O)=C(O)C(O)=C3C(C)C)=C3C=C2C)C(C)=CC4=C1C(C=O)=C(O)C(O)=C4C(C)C [gossypol] | -34.8
